These results are taken from PubChem BioAssay (NCATS).

Inconclusive results are not listed. Where a call stands in place of a potency, no number is given. Values without a mark were called inactive. The source made the active and inactive calls. Calls come from the whole dose curve; as a rule, active = well fitted activation curve with a large enough effect; inconclusive = small, poorly fitted or top-dose-only effect; inactive = flat fitted curve, though single readings scatter.

A short description of this assay: Primary redox qHTS assay for identification of artifact compounds. (AID 1845223). As to conditions: Amplex Red/HRP redox cycling with DTT, fluorescence; series mostly up to 53.8 µM. The procedure, abridged:
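Redox-cycling detection via DTT (250 uM final) oxidation coupled to Amplex Red (25 uM)/HRP (250 mU/mL) in HBSS. 15 min preincubation plus 30 min after DTT, room temperature. Ex/Em 525/598 nm; 4-parameter Hill fit against DMSO and 10 uM DA3003.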
Take `CC(C)[C@@H](c1ccc(C(F)(F)F)cc1CN(Cc1cc(C(F)(F)F)cc(C(F)(F)F)c1)c1nnn(C)n1)N1CCC(C(=O)O)CC1`: the Potency result is “inactive”. The same measure, in the same setting: as for `CN(C)CCn1cc(-c2ccc(F)cc2)c(-n2cccc2)n1`, the entry is “inactive”; as for `O=C(NCc1ccccc1-c1ccccc1C(=O)NCCc1ccccn1)OCc1ccccc1`, “inactive”; as for `CCC(CC)Nc1nc(C)c(-c2ccc(OC(F)(F)F)cc2OC)nc1OC`, “inactive”.

As to `COc1cc2nc(N3CCN(C(=O)c4ccco4)C4CCCCC43)nc(N)c2cc1OC` (centres undefined), the Potency result is “inactive”. On the same count and under the same terms, with `CCOC(=O)N1CCC(N2CCC[C@@H](NC(=O)c3ccccc3C)C2)CC1` the entry was “inactive”; with `O=c1nc(-c2ccccn2)sc2ccccc12`, “inactive”. Same read-out and setting: as for `O=C(NCCN1CCC(n2c(=O)[nH]c3ccccc32)CC1)c1cc2cc(F)ccc2[nH]1`, the entry is “inactive”.

Take `Nc1nc2c(nc(Br)n2[C@@H]2O[C@@H]3COP(=O)(O)O[C@H]3[C@H]2O)c(=O)[nH]1`: the Potency result was “inactive”.

For the compound `C=CC(=O)N1CCCN(c2cc(NCCC(=O)O)nc(-c3ccccn3)n2)CC1`, the Potency result was “inactive”. On the same count and under the same terms, with `CS/C=C/C(=O)O[C@@H]1CCC2=CC(=O)C(=C(C)C)C[C@]2(C)[C@H]1C` the entry was “inactive”; with `CCOC(=O)N1c2ccc(C(F)(F)F)cc2C(N(Cc2cc(C(F)(F)F)cc(C(F)(F)F)c2)C(=O)OC)CC1CC` (centres undefined), “inactive”; with `O=C(NC1CCC1)c1ccc(C#Cc2cccc(F)c2)nc1`, “inactive”. Still for that read-out and setting: as for `COC(=O)CC[C@@H](C)C1CCC2C3CCC4C[C@H](OC(C)=O)CCC4(C)C3C[C@H](O)C21C` (some centres undefined), the entry is “inactive”; as for `CC(C)C(C)C(O)C1CC23CC(=O)C4(O)C(=C2CCC3C1C)C=CC1(O)CC(O)CCC14C` (centres undefined), “inactive”. Still for that read-out and setting: with `C#CC(=O)N(c1ccc(OC)cc1OC)C(C(=O)NCC(=O)OCC)c1cccs1` (centres undefined) the entry was “inactive”; with `CN(C)Cc1ccc(-c2cnn3c(-c4cccc(NC(=O)c5cccc(C(F)(F)F)c5)c4)ccnc23)cc1`, “inactive”; with `O=C(N[C@@H]1CCCc2c1cnn2-c1ccc(F)cc1F)c1ccccn1`, “inactive”.

In the case of `C=C1C(=O)O[C@H]2C1CCC(C)=C1C(=O)C=C(C)[C@@]12O` (some centres undefined), the Potency result is “inactive”.

As for `C=C1CC2OC(=O)C(=C)C2C(OC(=O)/C(C)=C\C)CC2(C)OC1=CC2=O` (centres undefined), the Potency result is “inactive”.

`CC(=O)OC1CC(O)(C(C)C)C2C(OC(=O)c3ccc(O)cc3)C=C(C)C(=O)CC12C` (centres undefined): the Potency result was “inactive”. Still for that read-out and setting: with `C/C=C(\C)C(=O)O[C@H]1C[C@](C)(O)[C@H]2CC=C(C)[C@H]2[C@@H]2OC(=O)[C@H](C)[C@H]21` the entry was “inactive”. The same measure, in the same setting: as for `COc1cc(C(C)=O)c(OC)c2c1OC(C)(C)C=C2`, the entry is “inactive”. For `CC12CCC(OC3OC(CO)C(O)C(O)C3OC3OC(CO)C(O)C(O)C3O)CC1CCC1C2CCC2(C)/C(=C3/COC(=O)C3)CCC12O` (centres undefined), the Potency entry was “inactive”. Same read-out and setting: as for `CC(C)c1cc2c(N3CCN(C4=NCC(C)(C)S4)CC3)ncnc2s1`, the entry is “inactive”; as for `C=C1C(=O)OC2CC(C)C(CCC(C)=O)=CCC12` (centres undefined), “inactive”; as for `CCCc1cc(C)n(C)c(=O)c1CN(C)C(=O)c1cc(-c2ccc(N3CCN(C(C)C)CC3)nc2)cc2c1cnn2C(C)C`, “inactive”. The same measure, in the same setting: as for `Cc1ccc(CNc2ncnc3ccc(-c4ccc(CO)o4)cc23)o1`, the entry is “inactive”.

Take `CC(=O)O[C@@H]1CC[C@@]2(C)C(CC[C@]3(C)C2[C@H](O)C=C2[C@H]4[C@@H](C)[C@H](C)CC[C@]4(C)CC[C@]23C)[C@@]1(C)C(=O)O` (some centres undefined): the Potency result is “inactive”. Same read-out and setting: with `O=C(Nc1ccccc1)N1CCN(c2nc(-c3ccccc3)ns2)CC1` the entry was “inactive”. `CC1(C)CC[C@]2(C(=O)O)[C@H](O)C[C@]3(C)C(=CCC4[C@@]5(C)CC[C@H](O[C@@H]6O[C@H](CO[C@@H]7OC[C@H](O)[C@H](O)[C@H]7O[C@@H]7OC[C@H](O)[C@H](O)[C@H]7O)[C@@H](O)[C@H](O)[C@H]6O)C(C)(C)C5CC[C@]43C)[C@@H]2C1` (some centres undefined): the redox activity (% of DA3003) is 16.3% [at 11.5 µM]. As for `Cc1noc(-c2ccc(-c3ccc(CC(=O)O)cc3)cc2)c1NC(=O)O[C@H](C)c1ccccc1Cl`, the Potency result was “inactive”.

In the case of `CCCSc1nc(N[C@@H]2C[C@H]2c2ccc(F)c(F)c2)c2nnn([C@@H]3C[C@H](OCCO)[C@@H](O)[C@H]3O)c2n1`, the Potency result is “inactive”.

For the compound `O=C(NCc1ccc(OC(F)(F)F)cc1)C1c2c(F)cccc2C(=O)N1CCc1ccccn1` (centres undefined), the Potency entry was “inactive”. On the same count and under the same terms, as for `CCN1CCN(Cc2ccc(NC(=O)c3ccc(C)c(Oc4ncnc5[nH]c(C)cc45)c3)cc2C(F)(F)F)CC1`, the entry is “inactive”; as for `CN(C)c1cccc(Oc2cnc(Nc3cccc(O)c3)nc2)c1`, “inactive”; as for `CN(C)C(=O)NC1(c2ccccc2)CCN(CCC[C@]2(c3ccc(Cl)c(Cl)c3)CCCN(C(=O)c3ccccc3)C2)CC1`, “inactive”.

As to `COc1ccc(C2(N(C)C(=O)c3ccc(NC(=O)c4ccco4)cc3)CCOCC2)cc1`, the Potency result was “inactive”.

Turning to `CC(C)(O)C1Cc2c(ccc(C(=O)CCc3ccccc3)c2O)O1` (centres undefined), the Potency result is “inactive”.
